In PubChem BioAssay AID1159580 (chemical genetic matrix, 2015):
Several values for one entry are separate records, joined by “and”; a condition that tells them apart may be missing. Equal entries are not always repeated. In all, about 5,500 compounds went through this assay and about 2,000 (36%) were called active. Not shown: some 18% with an inconclusive outcome. No stated cut-off is given here; in the data, active means normalized growth mostly below about 0.91 (no sharp cut-off); inconclusive means no clear call, values can overlap the other calls; inactive means mostly above about 0.92. The list shows a part of the results.

Assay: chemical genetic growth profiling, strain panel (AID 1159580);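 further: tested at 20 µM; growth read once vehicle control cultures reached saturation at 30 °C; 1 = growth at the plate median or of vehicle wells; lower values mean less growth of the strain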
Settings: S. cerevisiae deletion strains, growth OD

Measured: normalized growth

CC(=O)N=c1sc(S(N)(=O)=O)nn1C
inactive: locus YAL013W, strain DEP1, hits give low values 1.01 | locus YAL021C, strain ccr4, hits give low values 1.01 | locus YAL026C, strain drs2, hits give low values 1.01 | locus YAL030W, strain snc1, hits give low values 1 | locus YBL061C, strain skt5, hits give low values 1.01 | locus YBR009C, strain hhf1, hits give low values 1 | locus YBR021W, strain FUR4, hits give low values 1.02 | locus YBR023C, strain chs3, hits give low values 1.01 | locus YBR171W, strain sec66, hits give low values 1.03 | locus YBR229C, strain ROT2, hits give low values 1.01 | locus YBR231C, strain swc5, hits give low values 1.02 | locus YBR279W, strain paf1, hits give low values 1.01 | locus YCL011C, strain gbp2, hits give low values 1.01 | locus YCL016C, strain dcc1, hits give low values 1.01 | locus YCL029C, strain bik1, hits give low values 0.995 | locus YCL061C, strain MRC1, hits give low values 1.01 | locus YCL069W, strain vba3, hits give low values 1.01 | locus YCR088W, strain abp1, hits give low values 1.01 | locus YDL005C, strain med2, hits give low values 1.01 | locus YDL035C, strain GPR1, hits give low values 1.03 | locus YDL040C, strain nat1, hits give low values 0.999 | locus YDL074C, strain BRE1, hits give low values 0.995 | locus YDL101C, strain DUN1, hits give low values 1.01 | locus YDL134C, strain PPH21, hits give low values 1.02 | locus YDL185W, strain tfp1, hits give low values 1.01 | locus YDL192W, strain arf1, hits give low values 1.01 | locus YDR001C, strain nth1, hits give low values 1 | locus YDR069C, strain doa4, hits give low values 1.01 | locus YDR101C, strain arx1, hits give low values 1 | locus YDR137W, strain rgp1, hits give low values 1.04 | locus YDR150W, strain NUM1, hits give low values 1 | locus YDR159W, strain sac3, hits give low values 0.998 | locus YDR162C, strain NBP2, hits give low values 1.02 | locus YDR195W, strain ref2 0.991 | locus YDR297W, strain sur2, hits give low values 1 | locus YDR318W, strain mcm21, hits give low values 1.02 | locus YDR334W, strain swr1, hits give low values 1.01 | locus YDR335W, strain msn5, hits give low values 1.01 | locus YDR388W, hits give low values 1.01 | locus YDR392W, strain spt3, hits give low values 1.02 | locus YDR502C, strain sam2, hits give low values 0.998 | locus YEL003W, strain gim4, hits give low values 1.01 | locus YEL037C, strain rad23, hits give low values 1 | locus YEL061C, strain CIN8 (second series), hits give low values 1.01 | locus YEL061C, strain CIN8, hits give low values 1 | locus YER015W, strain faa2, hits give low values 0.989 | locus YER016W, strain bim1, hits give low values 1.01 | locus YER110C, hits give low values 1.02 | locus YER111C, strain swi4, hits give low values 0.994 | locus YER155C, strain BEM2 (second series), hits give low values 1.02 | locus YER155C, strain BEM2, hits give low values 1 | locus YER167W, strain BCK2, hits give low values 1.02 | locus YFR010W, strain ubp6, hits give low values 1.02 | locus YGL078C, strain dbp3, hits give low values 1 | locus YGL086W, strain mad1, hits give low values 0.998 | locus YGL167C, strain pmr1, hits give low values 1.01 | locus YGL173C, strain kem1, hits give low values 1.01 | locus YGL227W, strain vid30, hits give low values 1.01 | locus YGL240W, strain doc1, hits give low values 1.03 | locus YGL248W, strain PDE1, hits give low values 0.997 | locus YGL253W, strain hxk2, hits give low values 1.02 | locus YGR135W, strain pre9, hits give low values 1.06 | locus YGR252W, strain gcn5, hits give low values 1.01 | locus YHR013C, strain ard1, hits give low values 1.03 | locus YHR027C, strain rpn1, hits give low values 1.02 | locus YHR030C, strain SLT2, hits give low values 1 and 1.06 | locus YHR079C, strain IRE1 (second series), hits give low values 1.01 | locus YHR079C, strain IRE1, hits give low values 1.06 | locus YHR094C, strain hxt1, hits give low values 1.01 | locus YHR129C, strain ARP1, hits give low values 1.02 | locus YHR142W, strain chs7, hits give low values 1.02 | locus YHR200W, strain rpn10, hits give low values 1.01 | locus YIL066C, strain RNR3, hits give low values 1 | locus YIL073C, strain SPO22, hits give low values 1.07 | locus YIL125W, strain kgd1, hits give low values 0.997 | locus YIR030C, strain dcg1, hits give low values 0.996 | locus YJL092W, strain hpr5, hits give low values 1.02 | locus YJL095W, strain BCK1 (second series), hits give low values 1.01 | locus YJL095W, strain BCK1, hits give low values 0.989 and 1.05 | locus YJL115W, strain asf1, hits give low values 1.01 | locus YJL129C, strain trk1, hits give low values 1 | locus YJL134W, strain LCB3, hits give low values 1.01 | locus YJL154C, strain vps35, hits give low values 1 | locus YJL164C, strain tpk1, hits give low values 1.01 | locus YJL166W, strain qcr8, hits give low values 0.998 | locus YJL168C, strain set2, hits give low values 1.01 | locus YJL187C, strain SWE1 (second series), hits give low values 0.984 | locus YJL187C, strain SWE1, hits give low values 1.01 | locus YJR043C, strain POL32, hits give low values 0.986 | locus YJR066W, strain TOR1, hits give low values 0.984
